Cytotoxicity call data for 69 molecules are collected here from the antibiotic and cytotoxicity screens of Wong et al. (2023).

Out of some 39,000 compounds screened, about 3,300 (8.5%) were called active. The sample as a whole holds a higher share of actives than the screen did.

In the assay the test system is HepG2. As to the kind of experiment: cytotoxicity call (relative viability < 0.9). Particulars: 10 µM.
Take `COc1cc2c(cc1OC)-c1onc(-c3ccc(OCCO[Si](C(C)C)(C(C)C)C(C)C)cc3)c1CCCN(C[C@@H](C)O)CC2`: the cytotoxicity call is “inactive”.

Take `C=CCn1c(=O)c2cnc(Nc3ccc(N4CCN(C)CC4)cc3)nc2n1-c1cccc(C(C)(C)O)n1`: the cytotoxicity call is “active”.

On to `C[C@@H]1CCCCO[C@@H](CN(C)Cc2ccc(C(=O)O)cc2)[C@@H](C)CN([C@@H](C)CO)C(=O)c2cc(NC(=O)Nc3cccc4ccccc34)ccc2O1`, for which the cytotoxicity call was “inactive”. Next, `COc1ccc(NC(=O)N(C)C[C@@H]2Oc3c(NC(=O)C4CC4)cccc3C(=O)N([C@@H](C)CO)C[C@H]2C)cc1`: “inactive”; `C[C@H](CO)N1C[C@H](C)[C@@H](CN(C)Cc2ccc(Cl)c(Cl)c2)Oc2ccc(NC(=O)Nc3cccc4ccccc34)cc2CC1=O`: “inactive”.

As for `C=CC(C1=CC(=O)C(OC)=CC1=O)c1ccccc1` (centres undefined), the cytotoxicity call is “active”.

On to `C[C@H](CO)N1C[C@H](C)[C@H](CN(C)S(=O)(=O)c2cn(C)cn2)Oc2ncc(C#CCN(C)C)cc2C1=O`, for which the cytotoxicity call is “inactive”. Take `CC(C)NC(=O)Nc1ccc2c(c1)C(=O)N([C@H](C)CO)C[C@H](C)[C@H](CN(C)Cc1ccc(C(F)(F)F)cc1)OCCCC[C@@H](C)O2`: the cytotoxicity call was “inactive”. As for `C[C@H]1CN([C@@H](C)CO)S(=O)(=O)c2ccc(-c3cccnc3)cc2O[C@@H]1CN(C)C(=O)NC1CCCC1`, the cytotoxicity call is “inactive”. Next, `Cc1noc(C)c1NC(=O)N(C)C[C@@H]1OCCCC[C@H](C)Oc2ccc(NS(=O)(=O)c3ccc(F)cc3)cc2C(=O)N([C@@H](C)CO)C[C@@H]1C`: “inactive”. As for `CCN(CC)CCOC(=O)c1ccc(N)cc1.Cl`, the cytotoxicity call was “inactive”. `CCOC(=O)c1ccc(NC(=S)N[C@@H](NC(=O)c2ccc(Br)cc2)C(Cl)(Cl)Cl)cc1`: the cytotoxicity call is “inactive”. In the case of `C[C@H](CO)N1C[C@H](C)[C@H](CN(C)C(=O)Nc2ccc(F)cc2)Oc2ccc(NS(C)(=O)=O)cc2C1=O` it was “inactive”; in that of `C[C@H]1CN([C@@H](C)CO)C(=O)c2cccc(NC(=O)c3ccc(-c4nccs4)cc3)c2O[C@@H]1CN(C)C(=O)Nc1cccc2ccccc12`, “inactive”; in that of `C[C@H](CO)N1C[C@H](C)[C@H](CN(C)C(=O)Nc2ccc(C(F)(F)F)cc2)Oc2ccc(NC(=O)Cc3ccccc3)cc2C1=O`, “active”.

On to `C[C@@H]1CN([C@H](C)CO)C(=O)c2cc(NC(=O)Cn3cnnn3)ccc2O[C@@H]1CN(C)C(=O)Nc1ccc(F)cc1`, for which the cytotoxicity call is “inactive”. `Cc1ccc(S(=O)(=O)N[C@@H]2C=C[C@H](CC(=O)NCCN3CCCCC3)O[C@H]2CO)cc1`: the cytotoxicity call was “inactive”. In the case of `C[C@H]1CN([C@@H](C)CO)C(=O)c2ccccc2-c2ccccc2CO[C@@H]1CN(C)C(=O)Nc1ccccc1C(F)(F)F` it was “inactive”; in that of `COc1cccc(S(=O)(=O)Nc2ccc3c(c2)[C@H]2C[C@H](CC(=O)NC4CCCCC4)O[C@@H](CO)[C@H]2O3)c1`, “inactive”; in that of `C[C@H]1CN([C@@H](C)CO)C(=O)Cc2cc(NC(=O)C3CC3)ccc2O[C@@H]1CN(C)Cc1ccc(Oc2ccccc2)cc1`, “inactive”. In the case of `C[C@@H]1CCCCO[C@@H](CN(C)CC2CCCCC2)[C@H](C)CN([C@@H](C)CO)C(=O)c2cc(NC(=O)Nc3ccc4c(c3)OCO4)ccc2O1` it was “inactive”; in that of `C[C@@H]1CN([C@@H](C)CO)C(=O)Cc2cc(NC(=O)CCCN(C)C)ccc2O[C@H]1CN(C)S(=O)(=O)c1ccc(Cl)cc1`, “inactive”. Next, `COc1ccc(NC(=O)Nc2ccc3c(c2)CC(=O)N([C@@H](C)CO)C[C@@H](C)[C@H](CN(C)C(=O)Nc2cccc4ccccc24)O3)cc1`: “inactive”; `Cc1ccc(S(=O)(=O)Nc2ccc3c(c2)CC(=O)N([C@@H](C)CO)C[C@@H](C)[C@@H](CN(C)Cc2ccc(Oc4ccccc4)cc2)O3)cc1`: “inactive”.

With `C[C@H]1CN([C@@H](C)CO)C(=O)Cc2cc(NC(=O)CCCCCC(=O)Nc3ccccc3N)ccc2O[C@@H]1CN(C)Cc1ccc(-c2ccccc2)cc1`, the cytotoxicity call was “inactive”. In the case of `C[C@H](CO)N1C[C@H](C)[C@@H](CN(C)C(=O)Nc2ccnc(N3CCOCC3)c2)OCc2cnnn2CCCC1=O` it was “inactive”; in that of `CC(C)NC(=O)Nc1ccc2c(c1)C(=O)N([C@H](C)CO)C[C@H](C)[C@H](CN(C)Cc1ccccc1)OCCCC[C@H](C)O2`, “inactive”. Take `N=C(N)NCCCCN.O=S(=O)(O)O`: the cytotoxicity call is “inactive”. In the case of `C[C@@H]1CCCCO[C@H](CN(C)Cc2ccc(C(F)(F)F)cc2)[C@@H](C)CN([C@H](C)CO)C(=O)c2cc(NC(=O)Cc3ccccc3)ccc2O1` it was “inactive”; in that of `COc1ccc(NC(=O)N(C)C[C@H]2Oc3ccc(NS(=O)(=O)c4cn(C)cn4)cc3CC(=O)N([C@H](C)CO)C[C@H]2C)cc1`, “inactive”; in that of `CC1CC(OC(=O)C(O)c2ccccc2)CC(C)(C)C1` (centres undefined), “inactive”. `C[C@H]1CCCCO[C@@H](CN(C)Cc2ccc(C(F)(F)F)cc2)[C@@H](C)CN([C@@H](C)CO)C(=O)c2cc(NS(C)(=O)=O)ccc2O1`: the cytotoxicity call was “inactive”. Next, `Cc1cc(C(=O)Nc2cccc3c2O[C@@H](CN(C)C(=O)Nc2ccc4c(c2)OCO4)[C@H](C)CN([C@@H](C)CO)C3=O)n(C)n1`: “inactive”; `Cc1noc(C)c1NC(=O)Nc1ccc2c(c1)C(=O)N([C@@H](C)CO)C[C@H](C)[C@H](CN(C)Cc1ccncc1)OCCCC[C@H](C)O2`: “inactive”; `O=C(C[C@@H]1C[C@H]2c3cc(NC(=O)c4ccc5c(c4)OCO5)ccc3O[C@H]2[C@@H](CO)O1)NCc1ccc(Oc2ccccc2)cc1`: “inactive”. `C[C@H](CO)N1C[C@H](C)[C@@H](CN(C)Cc2ccc(C(F)(F)F)cc2)OCCCC[C@H](C)Oc2ccc(NC(=O)CCCN(C)C)cc2C1=O`: the cytotoxicity call is “inactive”. In the case of `O=c1cc(-c2ccccc2)oc2c(O)c(O)ccc12` it was “active”; in that of `O=C(N/N=C/[C@@H](O)[C@H](O)[C@H](O)CO)c1ccccc1O`, “inactive”; in that of `Cc1ccc(S(=O)(=O)N(C)C[C@H]2Oc3c(NC(=O)Nc4ccc(C(F)(F)F)cc4)cccc3C(=O)N([C@@H](C)CO)C[C@H]2C)cc1`, “active”. `C[C@@H]1CN([C@H](C)CO)C(=O)c2cc(NC(=O)Nc3ccc4c(c3)OCO4)ccc2O[C@H]1CN(C)Cc1ccc(Oc2ccccc2)cc1`: the cytotoxicity call was “inactive”. Next, `Cc1noc(C)c1S(=O)(=O)Nc1ccc2c(c1)C(=O)N([C@H](C)CO)C[C@@H](C)[C@H](CN(C)Cc1ccc(C(F)(F)F)cc1)OCCCC[C@H](C)O2`: “active”; `Cc1ccc(-c2cnc3c(c2)C(=O)N([C@H](C)CO)C[C@H](C)[C@@H](CN(C)C(=O)Cc2ccncc2)O3)cc1`: “inactive”; `C[C@H](CO)N1C[C@H](C)[C@@H](CN(C)Cc2ccc(-c3ccccc3)cc2)Oc2ccc(NC(=O)Cc3ccccc3)cc2CC1=O`: “inactive”. In the case of `Cc1noc(C)c1S(=O)(=O)Nc1ccc2c(c1)CC(=O)N([C@@H](C)CO)C[C@@H](C)[C@H](CN(C)S(=O)(=O)c1cccs1)O2` it was “inactive”; in that of `C[C@H](CO)N1C[C@H](C)[C@@H](CN(C)S(=O)(=O)c2ccccc2C#N)OCc2cnnn2CCCC1=O`, “inactive”. Next, `CC(C)NC(=O)N(C)C[C@@H]1OCCCC[C@@H](C)Oc2ccc(NC(=O)Nc3ccccc3)cc2C(=O)N([C@@H](C)CO)C[C@@H]1C`: “inactive”; `COc1ccc(NC(=O)Nc2ccc3c(c2)C(=O)N([C@H](C)CO)C[C@H](C)[C@H](CN(C)Cc2ccc(-c4ccccc4)cc2)O3)cc1`: “active”; `O=C(c1ccc(Cl)cc1)n1c2ccccc2c2ccccc21`: “active”.

Take `CNC1CCC(c2ccc(Cl)c(Cl)c2)c2ccccc21.Cl` (centres undefined): the cytotoxicity call was “active”. In the case of `COc1ccc2c3c(n(c2c1)C)[C@@H](CO)N(C[C@]13CCN(CC1)C(=O)Nc1cccc(c1)F)C(=O)CN1CCOCC1` it was “inactive”; in that of `COc1ccc(S(=O)(=O)N(C)C[C@H]2Oc3c(NC(=O)C4CCOCC4)cccc3C(=O)N([C@@H](C)CO)C[C@@H]2C)cc1`, “inactive”; in that of `Cc1ccc(S(=O)(=O)Nc2ccc3c(c2)C(=O)N([C@H](C)CO)C[C@@H](C)[C@@H](CN(C)Cc2ccccc2)OCCCC[C@@H](C)O3)cc1`, “inactive”. Next, `C[C@H](CO)N1C[C@H](C)[C@H](CN(C)C(=O)N[C@H](C)c2ccccc2)OCc2ccccc2-c2c(n(C)c3ccccc23)C1=O`: “inactive”; `C[C@@H]1CN([C@@H](C)CO)C(=O)Cc2cc(NC(=O)c3ccncc3)ccc2O[C@@H]1CN(C)S(=O)(=O)c1ccccc1`: “active”. For the molecule `COc1ccc(-c2cnc3c(c2)C(=O)N([C@H](C)CO)C[C@H](C)[C@H](CN(C)C(=O)Cc2cccnc2)O3)cc1`, the cytotoxicity call was “inactive”. In the case of `CN(C)c1ccc(NC(=O)CN)cc1` it was “active”. Regarding `CCCNC(=O)C[C@@H]1CC[C@@H]2[C@@H](COc3ccc(NC(=O)c4ccc5c(c4)OCO5)cc3C(=O)N2C)O1`, the cytotoxicity call is “inactive”.

For `COc1ccc(-c2cc(=O)c3c(O)cc(OC)cc3o2)cc1`, the cytotoxicity call is “inactive”.

In the case of `Cc1noc(C)c1S(=O)(=O)Nc1ccc2c(c1)C(=O)N([C@@H](C)CO)C[C@H](C)[C@H](CN(C)Cc1ccc(-c3ccccc3)cc1)O2`, the cytotoxicity call was “inactive”. In the case of `OC[C@@H]1CC[C@@H]2O[C@H](CCc3ccc(C#Cc4ccccc4)cc3)[C@@H](n3cc(-c4ccccc4)nn3)C[C@@H]2O1` it was “active”; in that of `Cc1ccc(S(=O)(=O)N2C[C@H](O)COC[C@@H]3O[C@@H](CC(=O)N4CCc5ccccc5C4)CC[C@H]32)cc1`, “inactive”. With `C[C@@H]1CN([C@H](C)CO)C(=O)Cc2cc(NC(=O)Nc3ccc(F)cc3)ccc2O[C@H]1CN(C)Cc1ccc(Oc2ccccc2)cc1`, the cytotoxicity call was “active”. Next, `COc1ccccc1CNC(=O)C[C@H]1C[C@H]2c3cc(NC(=O)Nc4ccc(C(F)(F)F)cc4)ccc3O[C@H]2[C@H](CO)O1`: “inactive”; `CC(=O)O[C@@]1(C)C[C@@H](O)[C@@H]2C=CO[C@@H](O[C@@H]3O[C@H](CO)[C@@H](O)[C@H](O)[C@H]3O)[C@@H]21`: “inactive”; `C[C@@H]1CCCCO[C@H](CN(C)Cc2ccc(Cl)c(Cl)c2)[C@H](C)CN([C@@H](C)CO)C(=O)c2cc(NC(=O)c3ccccc3)ccc2O1`: “inactive”. Next, `C[C@@H]1CN([C@H](C)CO)C(=O)c2cccc(NC(=O)CCCCCC(=O)Nc3ccccc3N)c2O[C@@H]1CN(C)Cc1ccccc1`: “inactive”; `COCCOC(=O)N1C(=O)[C@@]2(c3cc(C#CC4(O)CCCCCC4)ccc31)[C@H](c1ccc(OCCO)cc1)N1[C@H](c3ccccc3)[C@H](c3ccccc3)OC(=O)[C@H]1[C@@H]2C(N)=O`: “inactive”. Next, `S=c1[nH]cnc2nc[nH]c12`: “active”; `C[C@@H]1CCCCO[C@@H](CN(C)C(=O)Nc2ccc(C(F)(F)F)cc2)[C@H](C)CN([C@H](C)CO)C(=O)c2cc(NC(=O)NC3CCCCC3)ccc2O1`: “active”.
